Hit rate of the full screen: of about 210,000 compounds, about 5,900 (2.8%) were called active. Not shown: some 5% with an inconclusive outcome. The entries come from a sample that favours actives as a whole. Where a call stands in place of a potency, no number is given. Values without a mark were called inactive. Calls follow the shape of the dose curve; as a rule, active = well fitted activation curve with a large enough effect; inconclusive = small, poorly fitted or top-dose-only effect; inactive = no such curve, though single readings can be large or run the other way.
assay: qHTS Assay for Enhancers of SMN2 Splice Variant Expression; details: HEK293 SMN2-luciferase splicing reporter, luminescence, 30-36 h; series mostly up to 46.1 µM; also: nearly all actives have a fitted effect of over 55% in size
Summary of the method: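 HEK293 cells carry an SMN2 minigene-luciferase reporter in which exon 7 inclusion puts luciferase in frame. Cells were seeded at 2000 cells/well, attached for 10-12 hours, then exposed to compounds for 30-36 hours at 37C before ONE-Glo luminescence.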
Potency is read from the fitted curve at half-maximal effect.

Row | Structure (SMILES) | Potency | activity change, positive = activation
1 | COc1ccc(-n2ncc3c(N4CCc5ccccc54)ncnc32)cc1 | 5.62 µM (active) | 
2 | CCCOc1ccccc1C(=O)NCCCC(=O)O | inactive | 
3 | CCCNC(=O)CCn1nc(-c2ccccc2)c2ccccc2c1=O | inactive | 
4 | O=[N+]([O-])c1ccccc1N/N=C1\CCc2ccccc21 | 11.2 µM (active) | 
5 | Oc1ccccc1N1CCN(C(=S)NCc2ccccc2)CC1 | inactive | 
6 | O=c1c(Cl)c(NC2CC2)cnn1-c1ccccc1 | inactive | 
7 | COc1ccc(CCN2C(=O)c3oc4cc(C)cc(C)c4c(=O)c3C2c2ccccc2F)cc1OC (stereo not given) | inactive | 
8 | Cn1nc(-c2ccccc2)c(-c2nc(-c3ccc(Cl)cc3)no2)c1Cl | inactive | 
9 | COc1ccc2nc(Nc3nc4cc5c(cc4s3)OCCO5)sc2c1 | 20 µM (active) | 
10 | CC1CCCCN1Cc1c(O)ccc2c(=O)c(-c3cccc(Cl)c3)c(C(F)(F)F)oc12 (stereo not given) | inactive | 
11 | O=C(NCCCO)c1nn(-c2ccc(Cl)cc2)nc1CO | inactive | 
12 | COc1ccc(-c2nc3c(c(SCC(=O)Nc4ccc(C(=O)O)cc4)n2)Cc2ccccc2O3)cc1 | inactive | 
13 | Cc1csc(NC(=S)Nc2cccc(Cl)c2)n1 | 14.1 µM (active) | 
14 | Cc1cc(C)c(NC(=O)c2cc3sc(Cl)cc3n2C)c(C)c1 | inactive | 
15 | CC(C)(C)NC(=O)Cn1cnc2cc([N+](=O)[O-])ccc2c1=O | inactive | 
16 | N#Cc1ccc(-c2cccs2)nc1SCc1ccc(Br)cc1 | inactive | 
17 | Cc1cccc(C(CC(=O)NCC2(c3ccccc3)CCCC2)c2ccccc2)c1O (stereo not given) | inactive | 
18 | Cc1ccc(C(=O)Nc2ccc(OCc3cc(=O)n4c(C)csc4n3)cc2)cc1 | inactive | 
19 | CCOC(=O)c1ccc(N2C(=O)c3n[nH]c(-c4ccco4)c3C2c2ccc(O)cc2)cc1 (stereo not given) | inactive | 
20 | COc1ccc(C(=O)CSc2nnc(COc3ccccc3)n2Cc2ccco2)cc1 | inactive | 
21 | Nc1nonc1-c1noc(-c2ccc(Br)o2)n1 | inactive | 
22 | CCCc1nc2c(c(=O)c3ccccc3n2C)c(=O)n1C1CCCCCC1 | inactive | 

Row | Structure (SMILES) | Potency | activity change, positive = activation
23 | COc1cccc(CNC(=O)c2ccc3c(Cl)c4c(nc3c2)CCCC4)c1 | inactive | 
24 | Cc1ccc(C(=O)Nc2ccc(C(=O)O)cc2)cc1S(=O)(=O)Nc1ccccc1 | inactive | 
25 | O=C(Nc1cc(C(F)(F)F)ccc1Cl)c1cc2nc(-c3ccc4c(c3)OCO4)cc(C(F)(F)F)n2n1 | inactive | 
26 | O=c1n(Cc2cccc(C(F)(F)F)c2)c2ccccc2c2nc(-c3ccccc3)nn12 | inactive | 
27 | CNC(=O)CSc1nnnn1-c1ccc(C)cc1C | inactive | 
28 | Cc1csc2nc(COc3ccc(NC(=O)COc4ccccc4)cc3)cc(=O)n12 | inactive | 
29 | CCCCCn1c(CCNC(=O)c2ccc(F)cc2)nc2ccccc21 | inactive | 
30 | Cc1ccc(-n2c(SCC(=O)Nc3cccc(F)c3)nc3c(oc4ccccc43)c2=O)cc1C | inactive | 
31 | COc1ccc(-c2noc(CSc3ccc(C)cc3)n2)cc1 | inactive | 
32 | O=C(Nc1nc2ccccc2s1)c1ccc2c(c1)OCO2 | 0.355 µM (active) | 
33 | O=c1ccn([C@@H]2O[C@H](COP(=O)(O)OP(=O)(O)OP(=O)(O)O)[C@@H](O)[C@H]2O)c(=O)[nH]1 | inactive | 
34 | O=c1c(O)c(Br)ccc2c(Br)c(O)c(O)c(O)c12 | inactive | 
35 | Cc1ccccc1-c1nc(CS(=O)(=O)CC(=O)Nc2cc(Cl)cc(Cl)c2)c(C)o1 | inactive | 
36 | COCCNC(=O)CSc1nc(-c2ccccc2)[nH]c1-c1ccc(C)cc1 | inactive | 
37 | C/C=C(\C)C(=O)O[C@H]1CC(C)=C2C(=O)C=C(C)C2[C@@H]2OC(=O)[C@@](C)(OC(=O)C=C(C)C)C21 (stereo not given in full) | inactive | 
38 | COc1cc(C(=O)OCc2ccc([N+](=O)[O-])cc2)cc(OC)c1OC | inactive | 
39 | Cc1ccnc(N2CCCC(C(=O)Nc3cc(F)ccc3C)C2)n1 (stereo not given) | inactive | 
40 | Cc1ccccc1C(=O)NCc1nc(-c2ccc(Cl)cc2)no1 | inactive | 
41 | Cc1cc2oc(C(=O)N(Cc3ccc(Cl)cc3)Cc3ccco3)c(C)c2cc1Cl | inactive | 
42 | COc1ccc(C2COC(=O)C2=N)c(NC(=O)c2ccccc2)c1 (stereo not given) | inactive | 
43 | COc1ccc(-c2noc(COc3ccc(Cl)c(C)c3)n2)cc1 | inactive | 
44 | Cc1ccc(Cl)cc1N1CCN(C(=O)CN2C(=O)COc3ccc(S(=O)(=O)N4CCOCC4)cc32)CC1 | inactive | 

Row | Structure (SMILES) | Potency | activity change, positive = activation
45 | Cc1nnc(NCc2ccccc2)c2c1nnn2Cc1ccc(F)cc1 | inactive | 
46 | O=C(NCCC1=CCCCC1)C1CCN(Cc2cnn(-c3ccccc3)c2-n2cccc2)CC1 | inactive | 
47 | O=C(CSc1oc(-c2ccco2)nc1S(=O)(=O)c1ccccc1)c1ccc(Cl)cc1 | inactive | 
48 | CC(=O)c1nn(-c2cccc(Br)c2)cc1C(=O)c1cccc2ccccc12 | inactive | 
49 | COc1ccc(Nc2ncc3c(n2)CCN(C(=O)OC(C)(C)C)C3)cc1 | inactive | 
50 | O=C(Nc1cc(N2CCOCC2)ncn1)NC1(C(F)(F)F)Oc2ccc(Cl)cc2O1 (stereo not given) | 20 µM (active) | 
51 | COc1ccc(OC)c(Nc2nc(-c3ccc(O)c(O)c3)cs2)c1 | 17.8 µM (active) | 
52 | Cc1ccc2cc3cc(C(=O)N4CCCCCC4)oc3nc2c1 | 5.01 µM (active) | 
53 | CCn1c(SCc2ccccc2)nc2c(c1=O)SCC2 | inactive | 
54 | Cn1c(=O)n(C)c2cc(C(=O)Nc3ccc4c(c3)OCO4)ccc21 | 11.2 µM (active) | 
55 | Cc1nc2ccc(NC(=O)C(F)(F)F)cc2o1 | inactive | 
56 | CC(=C/c1ccccc1)/C=N/NC(=O)c1cc(C)oc1C | 15.8 µM (active) | 
57 | Cc1ccc(-c2csc(NC(=O)c3cccs3)n2)cc1 | 11.2 µM (active) | 
58 | c1ccc2sc(SCCSc3nc4ccccc4s3)nc2c1 |  | -8.26% [at 9.22 µM]
59 | CCOC(=O)CSc1nnc(-c2ccncc2)o1 | inactive | 
60 | COc1ccc(NC(=O)c2ccccc2[N+](=O)[O-])cc1OC | inactive | 
61 | COc1cc(C(=O)N(Cc2ccc(C(C)C)cc2)C2CCS(=O)(=O)C2)cc(OC)c1OC (stereo not given) | inactive | 
62 | COc1ccccc1N=Cc1c(O)c2ccccc2oc1=O | inactive | 
63 | CCOC(=O)c1oc2ccc(S(=O)(=O)n3nc(-c4ccccc4OC)cc3N)cc2c1C | inactive | 
64 | O=C(Nc1ccc(S(=O)(=O)N2CCCCC2)cc1)c1cnccn1 | inactive | 
65 | CCOc1ccc(Nc2oc(/C=C/c3ccc(F)cc3)nc2C#N)cc1 | inactive | 

Reference: PubChem BioAssay AID1458 (National Center for Advancing Translational Sciences (NCATS), 2008)
